Shown are actives, neighbours in structure and some others; about 2% of the full set was active somewhere.
LYPLA1 inh: LYPLA1 (human) inhibition in PME1 counter-screen; O75608; recombinant LYPLA1, FP-Rh probe fluorescence polarization; inhibition, % at 5.9 µM; 320,000 compounds, 0.16% hits; AID 2174;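 active = inhibition above the mean of all tested compounds plus 3 SD, set per campaign, cut at about 14% in these data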;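 also: inhibitors block serine hydrolase probe labeling of LYPLA1 so polarization falls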
GSTO1 counter: GSTO1 inhibition, counter-screen for RBBP9 inhibitors; P78417; recombinant GSTO1, activity-based probe fluorescence polarization; inhibition, % at 5.96 µM; 300,000 compounds, 1.1% hits; AID 1974;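 active = inhibition above the campaign mean inhibition plus 3 SD, cut at about 35% in these data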
LYPLA2 inh: counter-screen for PME1 inhibitors: inhibitors of human LYPLA2; O95372; recombinant LYPLA2, FP-Rh probe fluorescence polarization; inhibition, % at 5.9 µM; 320,000 compounds, 0.38% hits;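 active = inhibition above the screen-wide mean plus 3 SD, limit set per campaign, cut at about 26% in these data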
PME-1 inh: PME-1 (human) inhibition. 320,000 compounds, 0.53% hits. Q9Y570. inhibition, % at 5.9 µM. recombinant PME-1, FP-Rh probe fluorescence polarization;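 active = inhibition above the campaign mean of all compounds plus 3 SD, cut at about 26% in these data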;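 also: competitive labeling of PME-1 active site by serine hydrolase directed probe; inhibitors block probe labeling so polarization falls and inhibition rises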
PREPL inh: inhibits the human prolyl oligopeptidase-like enzyme. inhibition, % at 5.96 µM. AID 2751. recombinant PREPL, fluorescence polarization activity-based probe. 320,000 compounds, 0.68% hits. Q4J6C6; in the data active = inhibition above about 43%
Fam108B counter: counter-screen for RBBP9 inhibitors: inhibitors of mouse Fam108B. AID 1947. recombinant Fam108B, FP-Rh probe fluorescence polarization. 300,000 compounds, 0.33% hits. inhibition, % at 9.51 µM;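 active = inhibition above the screen mean inhibition plus 3 SD, computed separately per campaign, cut at about 18% in these data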;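 also: inhibitors lower polarization as less probe binds the enzyme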
Hits are given with their value; – = inactive; · = no result shown.

SMILES | LYPLA1 inh | GSTO1 counter | LYPLA2 inh | PME-1 inh | PREPL inh | Fam108B counter
COc1ccc(C(=O)c2oc3ccc(OC)cc3c2N)cc1 | – | – | – | 33 | – | –
Cc1ccc(S(=O)(=O)NCCSc2nnnn2-c2cc(C)ccc2C)cc1 | – | 35 | – | – | – | –
COc1ccc(COC(=O)C2=C(C)NC(=O)NC2c2cc(Br)c(O)c(OC)c2)cc1 (centres undefined) | – | – | – | – | – | –
Cc1cccc(NC(=O)CN2C(=O)S/C(=C\c3ccc(O)c([N+](=O)[O-])c3)C2=O)c1 | – | – | 81.2 | 33.5 | – | –
O=C(O)c1cc(O)ccc1NC(=O)c1cccc2ccccc12 | – | – | – | – | – | –
CCC1Oc2ccccc2N(CC(=O)NCc2cccs2)C1=O (centres undefined) | – | 37 | – | – | – | –
COc1ccc(-n2c(C)cc(C(=O)CCl)c2C)cc1 | – | 97 | – | – | – | –
COc1cc(OC)c(C2CC(=O)N3CN(c4ccccc4C)CSC3=C2C#N)cc1OC (centres undefined) | – | 36.0 | – | – | – | –
COc1cccc(C2C3(C#N)C(N)=NC(OC)(OC)C23C#N)c1 (centres undefined) | – | – | – | – | – | –
O=C(Nc1ccc(N2CCCC2)cc1)C(Cl)c1ccccc1 (centres undefined) | – | 35 | – | – | – | –
CCCCCC1CC(CC(=O)O)C(=O)O1 (centres undefined) | – | – | – | – | – | –
COc1ccc2[nH]c(O)c(N=NC(=O)c3ccc(NS(=O)(=O)c4cccs4)cc3)c2c1 | – | · | – | 30 | – | ·
CC(C)(C)c1ccc(O)c(N=Cc2cc(Br)ccc2O)c1 | – | 35 | – | – | – | –
COC(=O)c1cc(S(=O)(=O)N(C)C2CCCCC2)c[nH]1 | – | – | – | – | – | –
O=C(OCC#CCSc1nnc(-c2ccncc2)o1)c1cccs1 | – | 37 | – | – | – | –
Cc1ccc(NC(=O)CN(C)CC(=O)Nc2ccc(N3CCOCC3)cc2)c(C)c1 | – | – | – | – | 54 | –
Cc1cc(Br)ccc1N=C1NC(=O)CS1 | – | – | – | 60 | – | –
CCN(CC)c1ccc(NC(=O)C2=CC=CN3CCS(=O)(=O)N=C23)cc1 | – | · | – | – | – | ·
Cc1cccc(N2CCN(C(=O)c3ccc(NS(=O)(=O)c4c(C)noc4C)cc3)CC2)c1C | – | – | – | – | – | –
O=C(OCC1OC(n2cc(Br)c(=O)[nH]c2=O)C(Br)C1O)c1ccccc1 (centres undefined) | – | – | – | – | – | –
CNS(=O)(=O)c1cn(CC(=O)N(C)Cc2ccccc2)cc1S(=O)(=O)NC | – | – | – | – | – | –
CC1=NN(C(N)=S)C(=O)C1N=Nc1cccc2ccccc12 (centres undefined) | – | – | – | – | – | 23
O=c1cc(O)n(C2CCCCCC2)c(=O)[nH]1 | – | 36 | – | – | – | –
CC(C)N1CCc2c(sc(NC(=O)c3ccc4ccccc4c3)c2C(N)=O)C1 | – | – | – | – | – | –
CCN(CC)S(=O)(=O)c1ccc(Cl)c(NC(=O)COC(=O)c2ccc(O)cc2)c1 | – | – | – | 29 | – | –
SMILES | LYPLA1 inh | GSTO1 counter | LYPLA2 inh | PME-1 inh | PREPL inh | Fam108B counter
CCc1ccc(-c2cc(C)no2)cc1S(=O)(=O)N1CCN(c2cc(C)ccc2C)CC1 | – | – | – | – | – | –
O=C1CCCC2=C1C(c1ccc(O)c(O)c1)c1c(ccc3ncccc13)N2 (centres undefined) | – | 75 | – | – | – | –
Cc1cc(C)c(-n2c(SCCS(=O)(=O)c3ccc(F)cc3)n[nH]c2=O)c(C)c1 | – | – | – | – | – | –
O=C1c2ccccc2C(=O)N1c1cccc(-c2csc(Nc3ccc4c(c3)OCO4)n2)c1 | – | 62 | – | – | – | 21
O=C(CN1CCN(c2ccc(F)cc2)CC1)c1ccc(O)cc1O | – | – | – | – | – | –
CCn1c(NCc2ccccc2Cl)nc2ccccc21 | – | 36 | – | – | – | –
CCCCN1C(=O)NC(c2ccc(OC)cc2)C(C(=O)OCc2ccccc2)=C1C (centres undefined) | – | – | – | – | – | –
Nc1[nH]n(-c2ccccc2)c(=O)c1N=Nc1ccc2c(c1)OCCO2 | – | – | – | 42.6 | – | –
O=C(CCl)NC(=O)NC12CC3CC(CC(C3)C1)C2 | – | 89.2 | – | – | – | –
ONC(=Nc1ccccc1Cl)c1c(F)cccc1F | – | – | – | – | – | –

Assay outcomes (PubChem BioAssay)
